Among the data in PubChem BioAssay (Tox21) are outcome and activity change, negative = inhibition values, retold here.

Results filed as inconclusive are left out. A number with no mark means an inactive call. Active and inactive are the calls of the source. Calls follow the shape of the dose curve; as a rule, active = well fitted inhibition curve with a large enough effect in the repeat runs; inconclusive = weak or mixed curves; inactive = no such curve, though single readings can be large or run the other way.
% is scaled to controls: 0 for no effect and ±100 for the full control effect.

The assay deals with Estrogen receptor (Homo sapiens) (UniProt P03372). Nature of the assay: qHTS assay to identify small molecule antagonists of the estrogen receptor alpha (ER-alpha) signaling pathway using the BG1 cell line in the presence of 0.1 nM 17-beta-estradiol (AID 1259244). Also: nearly all actives have a fitted effect of over 50% in size. The conditions noted are these: VM7Luc4E2 (BG1) ERE-luciferase, antagonist mode, 0.1 nM E2, 22 h; series mostly up to 92.4 µM. An excerpt: National Center for Advancing Translational Sciences [NCATS]
Sequence of Estrogen receptor (Homo sapiens) (P03372 whole entry, looked up): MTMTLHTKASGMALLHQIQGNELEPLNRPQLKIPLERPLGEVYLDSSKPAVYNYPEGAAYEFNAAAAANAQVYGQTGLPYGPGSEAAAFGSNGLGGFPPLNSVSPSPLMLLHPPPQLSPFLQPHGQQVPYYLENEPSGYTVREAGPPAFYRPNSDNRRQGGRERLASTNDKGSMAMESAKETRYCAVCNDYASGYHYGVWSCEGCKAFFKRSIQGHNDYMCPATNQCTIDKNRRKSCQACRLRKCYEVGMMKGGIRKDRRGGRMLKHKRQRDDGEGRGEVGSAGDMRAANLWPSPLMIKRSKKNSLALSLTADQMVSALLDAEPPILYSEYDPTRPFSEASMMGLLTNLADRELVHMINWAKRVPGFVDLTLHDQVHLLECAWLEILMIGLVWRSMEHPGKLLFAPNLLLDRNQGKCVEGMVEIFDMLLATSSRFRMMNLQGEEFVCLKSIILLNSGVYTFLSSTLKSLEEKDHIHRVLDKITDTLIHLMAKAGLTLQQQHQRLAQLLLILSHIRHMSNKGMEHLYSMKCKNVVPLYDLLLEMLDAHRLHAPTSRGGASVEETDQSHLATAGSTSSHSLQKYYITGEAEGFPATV
NIH Chemical Genomics Center [NCGC]
U.S. Environmental Protection Agency [EPA]
National Institutes of Environmental Health Sciences [NIEHS]
National Toxicology Program [NTP]
U.S. Food and Drug Administration [FDA]
Estrogen receptor (ER), a member of the nuclear hormone receptor plays an important role in development, metabolic homeostasis and reproduction. Two subtypes of ER, ER-alpha and ER-beta, have similar expression patterns with some uniqueness in both types. Endocrine disrupting chemicals (EDCs) and their interactions with steroid hormone receptors like ER causes disruption of normal endocrine function. Therefore, it is important to understand the effect of environmental chemicals in ER signaling pathway. For identifying ER antagonists, VM7Luc4E2 cell line was used to screen against Tox21 compound libraries.
VM7Luc4E2 cell line (provided by Denison MS, University of California) endogenously express full-length ER-alpha and is stably transfected with a plasmid containing four estrogen responsive elements (ERE) upstream of a luciferase reporter gene. The current screening for identification of ER-alpha inhibitors against Tox21 compound libraries used lower concentration (0.1 nM) of 17beta-Estradiol as a stimulator.
Tox21 Assay Protocol Summary:
VM7Luc4E2 cells were cultured in phenol red free assay medium containing 10% charcoal stripped FBS for 5 days prior to the assay. The cells were dispensed at 4,000 cells/well in 4 uL of assay medium into white wall/solid-bottom 1536-well plates (Corning Life Sciences, Corning, NY) using a Multidrop Combi (ThermoFisher Scientific, Waltham, MA) dispenser. After the assay plates were incubated at 37C and 5% CO2 for 24 hr, 23 nL of compounds dissolved in DMSO, positive controls or DMSO only was transferred to the assay plates by a Pintool station (Kalypsys, San Diego, CA). The transfer of compounds was followed by the addition of 1 uL of 0.1 nM (final concentration) agonist (17beta-Estradiol)/assay medium using a Flying Reagent Dispenser (FRD, Aurora Discovery, San Diego, CA). The plates were incubated at 37C and 5% CO2 for 22 hr. For luciferase reporter gene assay, 4 uL of ONE-Glo reagent (Promega Corporation, Madison, WI) was added to each well using the FRD and after 30 min incubation at room temperature luminescence intensity was measured using ViewLux plate reader (PerkinElmer, Shelton, CT).
On the technique in general: Quantitative high-throughput screening tests each substance at several concentrations.
On to `CC(C)(O)CCCC1=CCC(C=O)CC1` (stereo not given), for which the outcome was inactive.
Same read-out and setting: with `CCCCC(O)/C=C(C)/C=C/C=C/C(=O)N1CCCC1=O` (stereo not given) the entry was “inactive”; with `CC/C=C\CCOC(=O)c1ccccc1`, “inactive”; with `CCOC(=O)CC(C(C)=O)C(C)=O`, “inactive”.
On to `CC(C)CC(O)Cc1ccccc1` (stereo not given), for which the result was inactive.
The same measure, in the same setting: with `CC(C)(C)c1ccc(N)cc1` the entry was “inactive”.
Take `CCO[Si](CC(C)C)(OCC)OCC`: the result was inactive.
On the same count and under the same terms, under `C[Si](C)(C)O[Si](O)(O)O` stands “inactive”; under `CN(C)c1ccncc1`, “inactive”; under `C/C=C/C(=O)CCCC`, “inactive”.
Same read-out and setting: with `CC(C)(C)OC(=O)c1ccccc1C(=O)O` the entry was “inactive”; with `CC[C@@]1(c2ccccc2)NC(=O)N(C)C1=O`, “inactive”; with `CCCCCCCCCCCCCC(=O)OCC`, “inactive”.
Still for that read-out and setting: with `CN1CCN(C(=O)C2CCCCC2)CC1` the entry was “inactive”.
In the case of `Cc1cc2c(cc1CC(=O)c1sccc1S(=O)(=O)Nc1onc(C)c1Cl)OCO2`, the outcome was inactive.
With `Cc1cccc(N)n1`, the outcome was inactive.
As for `BrCCOc1ccccc1`, the outcome was inactive.
Still for that read-out and setting: with `CN(C)CCc1c[nH]c2ccc(C[C@H]3COC(=O)N3)cc12` the entry was “inactive”; with `CCCC(=O)OC`, “inactive”.
The same measure, in the same setting: under `O=S(=O)(O)CC(O)CCl` (stereo not given) stands “inactive”.
Still for that read-out and setting: with `Nc1ccc(C(=O)NCC(=O)O)cc1` the entry was “inactive”.
Turning to `O=C(OOC(=O)c1ccccc1)c1ccccc1`, the outcome was inactive.
Same read-out and setting: with `N#Cc1cc(NC(=O)C(=O)O)c(Cl)c(NC(=O)C(=O)O)c1` the entry was “inactive”.
On the same count and under the same terms, under `CCCCC(CC)COC(=O)CC#N` (stereo not given) stands “inactive”.
Still for that read-out and setting: with `O=C(CCBr)N1CCN(C(=O)CCBr)CC1` the entry was “inactive”; with `O=Cc1ccc(C(=O)O)cc1`, “inactive”.
For the molecule `CN(C)CCCN(C)C`, the activity change, negative = inhibition is -10.8% [at 8.39 µM].
For the molecule `CC(C)c1cc(C(C)C)cc(C(C)C)c1`, the result was inactive.
Turning to `O=C(c1ccccc1)c1cccc(O)c1`, the result was inactive.
Same read-out and setting: under `CCOC(=O)COc1ccc2c(C)c(CCN(CC)CC)c(=O)oc2c1Cl` stands “inactive”; under `Cc1ccc(Br)cc1`, “inactive”.
The same measure, in the same setting: with `C=CCCCCCCCCOC(C)=O` the entry was “inactive”; with `CC(=O)c1ccc2ccc3ccccc3c2c1`, “inactive”; with `CCC(C)SSC(C)CC` (stereo not given), “inactive”.
On the same count and under the same terms, with `CCCCCCC(O)CO` (stereo not given) the entry was “inactive”; with `Cc1ccc2cccnc2c1`, “inactive”.
Turning to `O=C(O)COc1ccc2ccccc2c1`, the result was inactive.
On to `CCCCOCCCC`, for which the result was inactive.
On the same count and under the same terms, with `CC(=O)Nc1ccc(OCCOCCOc2ccc(NC(C)=O)cc2)cc1` the entry was “inactive”.
Take `CCCCCCCCCCCCCCCC(=O)OC`: the activity change, negative = inhibition is -4.11% [at 19 µM].
